Assays:
[1] = biological target: T1, Inhibitor of nuclear factor kappa-B kinase subunit epsilon (Homo sapiens) (UniProt Q14164); conditions: at 1 µM;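 further: reported values are averaged percent inhibition figures against human IKKε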
T1 sequence (whole entry): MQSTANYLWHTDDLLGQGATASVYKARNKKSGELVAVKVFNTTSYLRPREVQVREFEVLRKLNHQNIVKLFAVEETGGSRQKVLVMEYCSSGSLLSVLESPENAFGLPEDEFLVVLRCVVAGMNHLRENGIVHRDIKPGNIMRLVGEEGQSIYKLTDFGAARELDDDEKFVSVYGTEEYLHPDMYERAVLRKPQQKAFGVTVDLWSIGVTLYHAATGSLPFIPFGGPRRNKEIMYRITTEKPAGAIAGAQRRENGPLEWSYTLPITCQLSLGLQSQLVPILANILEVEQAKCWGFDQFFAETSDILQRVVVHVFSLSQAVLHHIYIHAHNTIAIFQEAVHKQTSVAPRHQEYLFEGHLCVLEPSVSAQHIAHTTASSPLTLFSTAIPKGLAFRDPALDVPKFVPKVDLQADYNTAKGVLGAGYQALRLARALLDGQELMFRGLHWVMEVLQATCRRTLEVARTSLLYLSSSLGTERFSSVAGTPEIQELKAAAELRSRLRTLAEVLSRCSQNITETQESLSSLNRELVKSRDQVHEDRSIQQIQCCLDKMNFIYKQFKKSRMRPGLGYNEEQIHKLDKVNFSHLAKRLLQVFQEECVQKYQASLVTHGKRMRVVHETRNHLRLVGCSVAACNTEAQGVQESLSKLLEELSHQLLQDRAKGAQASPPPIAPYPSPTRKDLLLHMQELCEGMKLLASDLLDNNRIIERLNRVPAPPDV

[2] = biological target: T2, Serine/threonine-protein kinase Nek1 (Homo sapiens) (UniProt Q96PY6); conditions: at 0.1 µM
T2 sequence (whole entry): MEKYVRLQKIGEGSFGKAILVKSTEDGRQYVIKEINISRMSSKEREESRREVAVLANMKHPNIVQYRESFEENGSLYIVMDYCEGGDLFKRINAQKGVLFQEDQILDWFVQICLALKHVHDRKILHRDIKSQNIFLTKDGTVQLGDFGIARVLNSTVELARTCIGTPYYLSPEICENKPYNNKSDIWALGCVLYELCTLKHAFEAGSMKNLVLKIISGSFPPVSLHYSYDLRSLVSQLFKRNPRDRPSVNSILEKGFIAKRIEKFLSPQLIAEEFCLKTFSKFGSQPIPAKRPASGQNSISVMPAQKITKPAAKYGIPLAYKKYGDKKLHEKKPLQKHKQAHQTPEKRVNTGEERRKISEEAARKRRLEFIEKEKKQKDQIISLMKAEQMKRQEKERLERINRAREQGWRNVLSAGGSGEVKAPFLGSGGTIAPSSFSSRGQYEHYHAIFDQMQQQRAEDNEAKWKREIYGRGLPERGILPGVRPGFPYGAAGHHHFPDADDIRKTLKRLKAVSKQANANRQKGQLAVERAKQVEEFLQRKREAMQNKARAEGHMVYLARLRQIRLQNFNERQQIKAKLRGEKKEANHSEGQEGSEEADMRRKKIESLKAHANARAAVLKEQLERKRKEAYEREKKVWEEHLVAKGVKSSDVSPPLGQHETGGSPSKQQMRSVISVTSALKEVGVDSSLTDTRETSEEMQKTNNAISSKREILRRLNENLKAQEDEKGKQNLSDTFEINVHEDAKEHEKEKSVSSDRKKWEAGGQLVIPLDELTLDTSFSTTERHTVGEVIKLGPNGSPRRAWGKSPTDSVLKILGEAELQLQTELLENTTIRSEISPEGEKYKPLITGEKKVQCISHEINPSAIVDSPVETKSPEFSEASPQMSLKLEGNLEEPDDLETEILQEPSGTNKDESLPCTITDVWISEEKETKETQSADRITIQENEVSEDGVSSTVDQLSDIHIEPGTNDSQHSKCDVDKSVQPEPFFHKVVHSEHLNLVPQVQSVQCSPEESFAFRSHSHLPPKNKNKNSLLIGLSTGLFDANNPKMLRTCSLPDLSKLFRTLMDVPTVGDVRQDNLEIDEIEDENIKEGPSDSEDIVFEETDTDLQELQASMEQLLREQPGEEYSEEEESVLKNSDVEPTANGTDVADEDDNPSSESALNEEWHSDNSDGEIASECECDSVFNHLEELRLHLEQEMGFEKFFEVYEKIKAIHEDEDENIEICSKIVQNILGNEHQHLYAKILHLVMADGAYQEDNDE

[3] = biological target: T2, Serine/threonine-protein kinase Nek1 (Homo sapiens); conditions: at 1 µM
[4] = biological target: T3, Serine/threonine-protein kinase Nek2 (Homo sapiens) (UniProt P51955); conditions: at 0.1 µM
T3 sequence (whole entry): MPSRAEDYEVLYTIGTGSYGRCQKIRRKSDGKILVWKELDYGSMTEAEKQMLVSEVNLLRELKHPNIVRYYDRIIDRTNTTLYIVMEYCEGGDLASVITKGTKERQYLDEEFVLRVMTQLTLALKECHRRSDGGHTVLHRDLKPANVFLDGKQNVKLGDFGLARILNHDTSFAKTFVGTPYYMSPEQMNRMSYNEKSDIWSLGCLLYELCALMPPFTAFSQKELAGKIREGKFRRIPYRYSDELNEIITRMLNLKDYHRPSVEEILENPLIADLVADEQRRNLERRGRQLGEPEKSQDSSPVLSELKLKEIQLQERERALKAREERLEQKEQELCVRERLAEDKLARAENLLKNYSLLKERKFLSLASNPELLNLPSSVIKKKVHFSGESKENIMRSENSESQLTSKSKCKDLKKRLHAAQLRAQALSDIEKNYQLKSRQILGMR

[5] = biological target: T3, Serine/threonine-protein kinase Nek2 (Homo sapiens); conditions: at 1 µM
[6] = biological target: Serine/threonine-protein kinase Nek6 (Homo sapiens) (UniProt Q9HC98); conditions: at 0.1 µM
Chain of Serine/threonine-protein kinase Nek6 (Homo sapiens) (Q9HC98 whole entry): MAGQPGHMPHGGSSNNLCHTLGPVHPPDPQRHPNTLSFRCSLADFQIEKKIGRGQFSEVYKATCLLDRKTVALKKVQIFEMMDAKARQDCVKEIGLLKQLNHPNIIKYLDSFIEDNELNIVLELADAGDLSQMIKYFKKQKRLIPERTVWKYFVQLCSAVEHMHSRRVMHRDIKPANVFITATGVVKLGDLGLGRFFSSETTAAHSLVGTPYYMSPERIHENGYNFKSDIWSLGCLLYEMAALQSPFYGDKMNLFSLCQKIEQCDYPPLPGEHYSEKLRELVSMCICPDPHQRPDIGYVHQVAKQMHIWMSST

[7] = biological target: Serine/threonine-protein kinase Nek6 (Homo sapiens) (UniProt Q9HC98); conditions: at 1 µM
[8] = biological target: Serine/threonine-protein kinase Nek7 (Homo sapiens) (UniProt Q8TDX7); conditions: at 0.1 µM
Chain of Serine/threonine-protein kinase Nek7 (Homo sapiens) (Q8TDX7 whole entry, looked up): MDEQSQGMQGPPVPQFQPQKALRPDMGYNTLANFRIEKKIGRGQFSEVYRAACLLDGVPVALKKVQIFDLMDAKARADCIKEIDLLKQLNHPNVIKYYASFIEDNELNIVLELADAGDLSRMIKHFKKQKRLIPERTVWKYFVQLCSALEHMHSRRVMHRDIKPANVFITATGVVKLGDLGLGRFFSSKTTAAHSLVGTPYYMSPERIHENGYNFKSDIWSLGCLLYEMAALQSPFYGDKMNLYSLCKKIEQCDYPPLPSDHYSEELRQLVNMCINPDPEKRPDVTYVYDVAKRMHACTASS

[9] = biological target: Serine/threonine-protein kinase Nek7 (Homo sapiens) (UniProt Q8TDX7); conditions: at 1 µM
[10] = biological target: T4, Serine/threonine-protein kinase Nek9 (Homo sapiens) (UniProt Q8TD19); conditions: at 0.1 µM
T4 sequence (whole entry): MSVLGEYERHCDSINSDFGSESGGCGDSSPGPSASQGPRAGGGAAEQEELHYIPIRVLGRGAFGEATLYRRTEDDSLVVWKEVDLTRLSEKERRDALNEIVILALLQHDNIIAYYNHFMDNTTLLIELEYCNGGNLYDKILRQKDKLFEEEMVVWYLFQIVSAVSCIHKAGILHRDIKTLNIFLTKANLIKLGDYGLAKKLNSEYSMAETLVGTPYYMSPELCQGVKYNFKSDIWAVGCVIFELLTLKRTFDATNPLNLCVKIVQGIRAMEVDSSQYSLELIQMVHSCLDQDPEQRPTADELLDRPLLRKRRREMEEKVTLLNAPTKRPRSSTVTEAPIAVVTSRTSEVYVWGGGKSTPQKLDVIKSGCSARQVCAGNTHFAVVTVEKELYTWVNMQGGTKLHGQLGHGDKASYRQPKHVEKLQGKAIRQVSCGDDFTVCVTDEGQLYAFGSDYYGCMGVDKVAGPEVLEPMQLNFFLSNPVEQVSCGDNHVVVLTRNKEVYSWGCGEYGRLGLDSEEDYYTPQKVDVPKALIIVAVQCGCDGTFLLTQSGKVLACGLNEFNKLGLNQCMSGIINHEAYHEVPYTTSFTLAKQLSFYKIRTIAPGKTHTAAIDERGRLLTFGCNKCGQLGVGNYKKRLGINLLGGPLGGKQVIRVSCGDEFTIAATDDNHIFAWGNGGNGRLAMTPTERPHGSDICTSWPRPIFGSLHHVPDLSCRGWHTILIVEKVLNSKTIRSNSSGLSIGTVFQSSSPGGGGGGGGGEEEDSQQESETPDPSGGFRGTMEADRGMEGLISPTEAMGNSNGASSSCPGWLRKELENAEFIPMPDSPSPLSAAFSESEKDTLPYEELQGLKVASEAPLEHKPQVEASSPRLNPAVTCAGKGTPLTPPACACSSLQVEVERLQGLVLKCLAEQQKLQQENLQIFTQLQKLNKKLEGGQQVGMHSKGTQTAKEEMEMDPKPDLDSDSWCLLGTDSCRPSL

[11] = biological target: T4, Serine/threonine-protein kinase Nek9 (Homo sapiens); conditions: at 1 µM
[12] = biological target: Serine/threonine-protein kinase PLK1 (Homo sapiens) (UniProt P53350); conditions: at 0.1 µM
Chain of Serine/threonine-protein kinase PLK1 (Homo sapiens) (P53350 whole entry): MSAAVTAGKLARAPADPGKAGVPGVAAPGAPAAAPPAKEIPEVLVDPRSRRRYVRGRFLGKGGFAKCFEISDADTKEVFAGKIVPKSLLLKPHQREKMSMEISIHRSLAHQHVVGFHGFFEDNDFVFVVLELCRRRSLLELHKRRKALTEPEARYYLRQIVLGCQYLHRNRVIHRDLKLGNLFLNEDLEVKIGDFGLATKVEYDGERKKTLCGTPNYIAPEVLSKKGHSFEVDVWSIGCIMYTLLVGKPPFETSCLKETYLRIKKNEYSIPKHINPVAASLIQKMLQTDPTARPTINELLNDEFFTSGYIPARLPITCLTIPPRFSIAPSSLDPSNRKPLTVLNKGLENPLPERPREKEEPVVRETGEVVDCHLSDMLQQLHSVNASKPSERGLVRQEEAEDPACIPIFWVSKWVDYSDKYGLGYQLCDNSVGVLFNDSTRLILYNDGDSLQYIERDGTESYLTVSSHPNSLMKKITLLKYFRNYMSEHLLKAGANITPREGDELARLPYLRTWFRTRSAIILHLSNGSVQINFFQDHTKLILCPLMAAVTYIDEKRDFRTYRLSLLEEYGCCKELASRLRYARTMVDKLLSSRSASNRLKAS

[13] = biological target: Serine/threonine-protein kinase PLK1 (Homo sapiens) (UniProt P53350); conditions: at 1 µM
[14] = biological target: T5, Dual specificity protein kinase TTK (Homo sapiens) (UniProt P33981); conditions: at 0.1 µM
T5 sequence (whole entry): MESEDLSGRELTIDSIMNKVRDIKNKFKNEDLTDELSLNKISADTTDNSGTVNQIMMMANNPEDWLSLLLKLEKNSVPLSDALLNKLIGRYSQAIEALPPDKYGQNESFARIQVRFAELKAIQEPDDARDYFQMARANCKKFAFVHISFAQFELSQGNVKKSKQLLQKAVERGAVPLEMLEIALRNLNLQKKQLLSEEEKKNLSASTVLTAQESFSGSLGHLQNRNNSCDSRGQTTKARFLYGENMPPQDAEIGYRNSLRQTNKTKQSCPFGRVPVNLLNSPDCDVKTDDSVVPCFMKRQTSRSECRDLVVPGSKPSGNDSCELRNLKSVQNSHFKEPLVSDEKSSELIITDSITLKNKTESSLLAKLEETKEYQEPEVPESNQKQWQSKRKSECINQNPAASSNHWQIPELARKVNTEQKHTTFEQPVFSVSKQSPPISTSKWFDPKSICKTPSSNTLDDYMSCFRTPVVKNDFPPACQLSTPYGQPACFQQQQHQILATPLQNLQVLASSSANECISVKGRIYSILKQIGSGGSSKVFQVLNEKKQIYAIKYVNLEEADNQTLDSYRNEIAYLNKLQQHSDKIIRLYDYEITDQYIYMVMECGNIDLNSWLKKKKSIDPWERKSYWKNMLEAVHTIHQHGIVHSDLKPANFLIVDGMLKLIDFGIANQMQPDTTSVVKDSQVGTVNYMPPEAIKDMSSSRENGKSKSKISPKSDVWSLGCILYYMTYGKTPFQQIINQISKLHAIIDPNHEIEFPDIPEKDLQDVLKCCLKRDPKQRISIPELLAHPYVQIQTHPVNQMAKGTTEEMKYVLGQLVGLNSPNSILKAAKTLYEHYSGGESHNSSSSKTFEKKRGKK

[15] = test system: T6, Receptor-type tyrosine-protein kinase FLT3 (Homo sapiens), P36888 [D835Y]; conditions: at 1 µM
T6 sequence (whole entry): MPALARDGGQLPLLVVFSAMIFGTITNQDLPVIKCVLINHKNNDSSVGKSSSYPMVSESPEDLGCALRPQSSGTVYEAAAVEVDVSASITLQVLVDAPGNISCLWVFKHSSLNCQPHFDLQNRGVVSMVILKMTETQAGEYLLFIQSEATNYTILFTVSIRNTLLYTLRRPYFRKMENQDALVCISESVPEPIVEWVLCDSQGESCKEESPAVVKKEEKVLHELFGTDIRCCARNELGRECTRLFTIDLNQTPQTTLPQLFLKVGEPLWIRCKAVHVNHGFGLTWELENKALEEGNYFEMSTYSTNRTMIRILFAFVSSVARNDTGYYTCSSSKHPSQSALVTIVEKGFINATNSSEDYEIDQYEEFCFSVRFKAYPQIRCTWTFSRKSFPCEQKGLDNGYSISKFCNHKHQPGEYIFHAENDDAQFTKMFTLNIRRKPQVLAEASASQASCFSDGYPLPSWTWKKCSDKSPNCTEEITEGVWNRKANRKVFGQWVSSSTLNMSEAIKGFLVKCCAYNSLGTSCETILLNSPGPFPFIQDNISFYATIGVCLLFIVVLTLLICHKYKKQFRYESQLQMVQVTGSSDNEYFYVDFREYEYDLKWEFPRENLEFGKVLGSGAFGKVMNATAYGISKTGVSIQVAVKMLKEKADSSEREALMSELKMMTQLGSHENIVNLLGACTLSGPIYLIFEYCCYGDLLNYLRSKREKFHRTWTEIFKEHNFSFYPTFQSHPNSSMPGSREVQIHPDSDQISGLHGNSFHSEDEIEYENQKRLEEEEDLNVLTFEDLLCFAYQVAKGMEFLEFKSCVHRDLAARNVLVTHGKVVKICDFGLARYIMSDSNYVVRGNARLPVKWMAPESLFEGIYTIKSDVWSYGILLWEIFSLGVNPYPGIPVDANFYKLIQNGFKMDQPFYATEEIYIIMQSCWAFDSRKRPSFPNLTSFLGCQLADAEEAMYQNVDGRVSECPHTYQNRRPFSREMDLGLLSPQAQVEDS

[16] = biological target: Vascular endothelial growth factor receptor 3 (Homo sapiens) (UniProt P35916); conditions: at 0.1 µM
Chain of Vascular endothelial growth factor receptor 3 (Homo sapiens) (P35916 whole entry): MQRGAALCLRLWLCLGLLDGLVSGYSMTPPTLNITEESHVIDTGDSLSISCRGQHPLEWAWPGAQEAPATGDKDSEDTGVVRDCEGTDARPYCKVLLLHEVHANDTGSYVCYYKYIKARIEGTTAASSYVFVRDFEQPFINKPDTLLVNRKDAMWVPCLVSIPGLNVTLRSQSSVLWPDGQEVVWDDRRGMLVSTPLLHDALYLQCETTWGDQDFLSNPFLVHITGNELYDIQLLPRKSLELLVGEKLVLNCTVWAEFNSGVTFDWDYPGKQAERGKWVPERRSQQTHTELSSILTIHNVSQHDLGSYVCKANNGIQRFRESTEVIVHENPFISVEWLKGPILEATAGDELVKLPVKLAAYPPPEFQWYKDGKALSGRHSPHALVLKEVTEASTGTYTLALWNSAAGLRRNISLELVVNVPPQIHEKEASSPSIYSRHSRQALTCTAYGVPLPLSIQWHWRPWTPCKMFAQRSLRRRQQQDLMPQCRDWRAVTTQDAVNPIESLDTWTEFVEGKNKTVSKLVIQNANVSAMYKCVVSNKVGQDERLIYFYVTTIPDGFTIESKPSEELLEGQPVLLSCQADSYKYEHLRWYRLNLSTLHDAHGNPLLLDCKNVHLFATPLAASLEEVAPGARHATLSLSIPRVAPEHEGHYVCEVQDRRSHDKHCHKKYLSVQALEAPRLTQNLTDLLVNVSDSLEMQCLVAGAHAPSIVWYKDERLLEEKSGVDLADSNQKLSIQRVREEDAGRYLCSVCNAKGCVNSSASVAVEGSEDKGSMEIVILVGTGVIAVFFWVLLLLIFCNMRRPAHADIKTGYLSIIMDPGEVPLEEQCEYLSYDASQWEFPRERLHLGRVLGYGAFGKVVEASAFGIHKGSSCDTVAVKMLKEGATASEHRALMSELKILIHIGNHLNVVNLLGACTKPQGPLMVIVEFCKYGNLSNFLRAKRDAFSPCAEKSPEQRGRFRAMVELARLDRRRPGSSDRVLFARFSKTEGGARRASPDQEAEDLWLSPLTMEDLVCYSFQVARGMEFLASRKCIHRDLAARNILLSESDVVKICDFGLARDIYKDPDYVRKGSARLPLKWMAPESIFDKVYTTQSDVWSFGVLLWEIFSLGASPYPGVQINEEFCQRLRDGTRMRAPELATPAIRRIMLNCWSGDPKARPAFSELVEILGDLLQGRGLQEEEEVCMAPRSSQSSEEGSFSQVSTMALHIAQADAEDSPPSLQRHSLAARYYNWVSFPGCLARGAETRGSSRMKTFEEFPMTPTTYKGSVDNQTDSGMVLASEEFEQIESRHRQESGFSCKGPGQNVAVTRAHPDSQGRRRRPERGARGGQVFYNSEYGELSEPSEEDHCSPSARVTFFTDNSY

[17] = biological target: Vascular endothelial growth factor receptor 3 (Homo sapiens) (UniProt P35916); conditions: at 1 µM
[18] = biological target: Macrophage colony-stimulating factor 1 receptor (Homo sapiens) (UniProt P07333); conditions: at 0.1 µM
Chain of Macrophage colony-stimulating factor 1 receptor (Homo sapiens) (P07333 whole entry): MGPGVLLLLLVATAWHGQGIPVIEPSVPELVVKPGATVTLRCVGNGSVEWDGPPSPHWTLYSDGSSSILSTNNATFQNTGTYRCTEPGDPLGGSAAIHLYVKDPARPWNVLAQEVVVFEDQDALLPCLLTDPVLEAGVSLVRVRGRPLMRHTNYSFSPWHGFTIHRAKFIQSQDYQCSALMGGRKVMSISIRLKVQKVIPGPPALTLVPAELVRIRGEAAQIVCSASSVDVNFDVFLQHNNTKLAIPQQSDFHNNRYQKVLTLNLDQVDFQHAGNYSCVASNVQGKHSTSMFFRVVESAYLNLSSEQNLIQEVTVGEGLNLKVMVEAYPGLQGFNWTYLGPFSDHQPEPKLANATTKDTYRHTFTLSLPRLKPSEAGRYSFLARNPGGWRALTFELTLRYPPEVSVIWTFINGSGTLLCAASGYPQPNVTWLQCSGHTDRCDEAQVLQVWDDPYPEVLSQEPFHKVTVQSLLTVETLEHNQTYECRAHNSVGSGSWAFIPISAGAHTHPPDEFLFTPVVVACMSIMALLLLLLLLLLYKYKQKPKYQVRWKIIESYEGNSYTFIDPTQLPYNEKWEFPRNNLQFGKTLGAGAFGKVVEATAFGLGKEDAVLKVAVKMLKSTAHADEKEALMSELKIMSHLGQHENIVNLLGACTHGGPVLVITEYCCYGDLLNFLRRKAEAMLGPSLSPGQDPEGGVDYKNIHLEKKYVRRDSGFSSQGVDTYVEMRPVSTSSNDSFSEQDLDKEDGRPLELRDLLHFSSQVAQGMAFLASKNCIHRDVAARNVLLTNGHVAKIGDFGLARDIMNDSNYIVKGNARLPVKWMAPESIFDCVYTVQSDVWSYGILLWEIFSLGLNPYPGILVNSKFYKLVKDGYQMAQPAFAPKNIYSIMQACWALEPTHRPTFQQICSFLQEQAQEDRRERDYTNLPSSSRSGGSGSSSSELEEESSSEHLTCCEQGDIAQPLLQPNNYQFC

[19] = biological target: Macrophage colony-stimulating factor 1 receptor (Homo sapiens) (UniProt P07333); conditions: at 1 µM
[20] = biological target: Tyrosine-protein kinase Fyn (Homo sapiens) (UniProt P06241); conditions: at 0.1 µM
Chain of Tyrosine-protein kinase Fyn (Homo sapiens) (P06241 2-537 limits assumed): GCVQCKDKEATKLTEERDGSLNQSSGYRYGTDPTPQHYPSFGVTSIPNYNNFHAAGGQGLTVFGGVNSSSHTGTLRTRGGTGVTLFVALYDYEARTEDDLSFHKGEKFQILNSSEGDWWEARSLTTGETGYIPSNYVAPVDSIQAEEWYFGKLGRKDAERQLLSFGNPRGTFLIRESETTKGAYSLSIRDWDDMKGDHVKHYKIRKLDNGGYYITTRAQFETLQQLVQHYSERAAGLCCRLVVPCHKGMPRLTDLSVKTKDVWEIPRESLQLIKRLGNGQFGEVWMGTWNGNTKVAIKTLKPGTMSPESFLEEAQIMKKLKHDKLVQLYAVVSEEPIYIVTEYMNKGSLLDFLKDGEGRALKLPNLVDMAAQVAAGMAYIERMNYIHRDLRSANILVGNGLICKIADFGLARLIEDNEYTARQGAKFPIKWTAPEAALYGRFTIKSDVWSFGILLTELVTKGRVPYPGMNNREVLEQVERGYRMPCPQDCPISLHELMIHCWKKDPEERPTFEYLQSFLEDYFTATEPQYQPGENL

Row | Compound | inhibition [1] | inhibition [2] | inhibition [3] | inhibition [4] | inhibition [5] | inhibition [6] | inhibition [7] | inhibition [8] | inhibition [9] | inhibition [10] | inhibition [11] | inhibition [12] | inhibition [13] | inhibition [14] | inhibition [15] | inhibition [16] | inhibition [17] | inhibition [18] | inhibition [19] | inhibition [20]
1 | CN(C)CCOc1ccc(-c2cc(-c3ccc4c(c3)CCC4=NO)c(-c3ccncc3)o2)cc1 | 0% | 0.25% | 0.32% | -0.54% | 0.32% | -0.38% | -0.66% | -2.05% | 0.51% | -0.48% | -0.58% | 1.65% | -0.86% | 1.31% | -3.1% | -0.84% | -0.94% | -3.24% | -0.1% | 1.29%
2 | Fc1ccc(-c2ncn(C3CCNCC3)c2-c2ccnc(Oc3ccc4c(c3)OCO4)n2)cc1 | 5.91% | 3.2% | 6.26% | 7.49% | 6.41% | 1.13% | 1.67% | 2.69% | 4.77% | 7.85% | 7.95% | 4.77% | 3.7% | 7.25% | -0.75% | 3.31% | 5.76% | 2.5% | 12.1% | 1.06%
